# aSyn 5UTR act: Activators via SNCA 5'UTR binding, MLPCN | alpha-synuclein 5'UTR reporter, activators screen | AID 1814 | activity score, % (tested at 7.5 µM), hits read low | 300,000 compounds, 7.1% hits; in the data active = activity score below about -60%
# Active calls of the source: *. Not all results are given here.
SMILES,aSyn 5UTR act
Cc1cc2c(C)nc(-c3ccccc3)nc2o1,-167*
Cc1cccc(NC(=O)CCCc2ccccc2)c1,-172*
CN(C)c1ccc(NC(=O)c2ccc(Cn3cc([N+](=O)[O-])cn3)cc2)cc1,-73*
O=C(Nc1nccs1)c1ccc2c(=O)n3c(nc2c1)CCCCC3,-129*
O=c1c(Cl)c(N/N=C/c2ccc(Cl)cc2)cnn1-c1ccccc1,-85*
CCCCCOc1ccc(Cl)cc1CN1CCOCC1,-78*
Cc1cccc(NC(=O)CCNC(=O)c2ccc(Br)cc2)c1,-93*
O=C(Nc1cccc(Cl)c1)Nc1ccc2nccnc2c1,-163*
N#C/C(=C\c1cc([N+](=O)[O-])c(N2CCOCC2)cc1N1CCOCC1)c1nc2ccccc2[nH]1,-92*
COc1ccc(-n2nc3cc(N)c(Br)cc3n2)cc1,-164*
Cc1c(OCc2ccccc2)cccc1OCc1ccccc1,-71*
Cc1c(Cl)cccc1N/C(SCC(=O)N1CCCCCC1)=C(/C#N)c1nc2ccccc2s1,-66*
Cc1scc(C(=O)N/N=C/c2ccc(Cl)s2)c1C,-93*
CC(C)(C)n1ncc2c(=O)n(CC(=O)NCc3ccc(F)cc3)cnc21,-90*
COc1ccc(-c2nc(-c3ccc(NC(=O)c4ccc(Br)o4)cc3)no2)cc1OC,-136*
CN(C)c1ccc(NC(=O)c2ccc(COc3cccc(Cl)c3)o2)cc1,-112*
CN1C2CCC1/C(=C\c1ccccc1F)C(=O)/C2=C/c1ccccc1F,-89*
Cc1cc(=O)oc2cc(NC(=O)C3COc4ccccc4O3)ccc12 (stereo unspecified),-62*
S=C(NCCc1ccc(Cl)cc1)NC1CCCCC1,-111*
Cc1ccc(-c2cc3nc(-c4ccccc4)cc(N)n3n2)cc1,-236*
Cc1ccc(OCC(=O)Nc2ccc3c(c2)OCO3)c([N+](=O)[O-])n1,-111*
CCN1CCN(c2ccc(NC(=O)c3ccc(F)cc3)cc2Cl)CC1,-94*
Clc1ccc(-c2nnc(N3CCOCC3)o2)cc1,-71*
O=S1(=O)C=C(N2CCOCC2)c2ccccc21,-70*
Fc1ccc(-c2nc(-c3cccs3)no2)cc1,-134*
SMILES,aSyn 5UTR act
COc1cc(/C=C2/SC(=S)N(Cc3ccccc3)C2=O)ccc1O,-67*
Cc1cc(Cl)ccc1NC(=O)c1ccc2c(c1)OCO2,-231*
Cc1ccc(C)c(S(=O)(=O)N2CCN(Cc3ccc(O)c4ncccc34)CC2)c1,74
C/C(N)=C(/C#N)C(=O)CSc1ccc2c(c1)OCCO2,-125*
O=c1cccc2c1c1cc[nH]c3ccc(=O)n2c31,79
CC(=O)c1cccc(NC(=S)NC(=O)c2ccc(Cl)cc2)c1,-131*
CCOC(=O)N1CCN(C(=O)CSc2nnc(-c3ccc(C(C)(C)C)cc3)o2)CC1,-73*
CCc1ccc(NC(=O)c2cnc3n(c2=O)CCS3)cc1,-185*
Nc1cccc(-c2nc3ccccc3s2)c1,-67*
CCOc1ccccc1N1CCN(C(=O)c2cn(CC3CCCCC3)nn2)CC1,-84*
CCOC(=O)N1N=C(c2ccccc2)CC1(O)C(F)(F)F (stereo unspecified),-75*
O=C1N=C(N2CCCCC2)S/C1=C\c1ccc(Br)cc1,-128*
COC(=O)C1C(O)=C(C=Nc2ccc3ccccc3c2)C(=O)CC1(C)C (stereo unspecified),-75*
Clc1ccc(OCCSc2ncccn2)cc1,-160*
Cc1nc(NC(=O)c2oc3ccccc3c2C)sc1C(=O)N(C)C,-193*
CSc1cccc(NC(=O)c2c(Cl)cnn2C)c1,-89*
CCC(=O)Nc1cccc(NC(=S)NC(=O)c2cc3ccccc3o2)c1,-133*
O=C(Nc1ncc([N+](=O)[O-])s1)c1ccccc1Br,-126*
Cc1cc(/C=C2/C(=O)N(C)C(=S)N2C)c(C)n1C1CC1,-140*
Cc1c(C(=O)Nc2cccnc2Cl)oc2ccccc12,-181*
Cc1ccc2[nH]c(C(=O)N3CCCCC3)cc2c1,-98*
CCc1ccccc1NC(=O)c1cc(-c2cccc(O)c2)on1,-81*
COc1ccc(-c2noc(CCCC(=O)NC3CCCC3)n2)cc1,62
CC(=O)c1sc(NC(=O)c2ccccc2)nc1-c1ccccc1,-139*
CC(Oc1cccc(Cl)c1)C(=O)Nc1nc(-c2ccccn2)cs1 (stereo unspecified),64
SMILES,aSyn 5UTR act
C1=C(CCNc2ncnc3nc[nH]c23)CCCC1,-116*
CC(=O)c1cccc(OCc2cc(C(=O)N3CCSCC3)no2)c1,-152*
c1ccc(C2Nc3ccccc3-c3nc4ccccc4n32)nc1 (stereo unspecified),-74*
COc1ccccc1C(=O)Nc1ccc2c(c1)OCO2,-245*
COc1ccc2c(c1OC)C(=O)N(c1ccc(F)cc1)C2,-159*
COc1ccccc1C(=O)Nc1nnc(CCc2ccccc2)s1,-213*

# Source: PubChem (Broad Institute)
